Source: PubChem BioAssay AID1963315 (National Center for Advancing Translational Sciences (NCATS), 2024)
Results filed as inconclusive are left out. Unmarked numbers belong to inactive results. The source made the active and inactive calls. The call rests on the fitted dose curve.

target: Tyrosine-protein kinase ABL1 (Homo sapiens) (UniProt P00519); assay: ABL1 kinase (ABL1-N-HiBiT) SDR gain of signal screen; settings: Purified ABL1-N-HiBiT enzyme, Nano-Glo HiBiT luminescence, 30 min compound incubation; series mostly up to 32.9 µM; activity change, gain of signal: at the top concentration
Sequence (P00519 whole entry, looked up): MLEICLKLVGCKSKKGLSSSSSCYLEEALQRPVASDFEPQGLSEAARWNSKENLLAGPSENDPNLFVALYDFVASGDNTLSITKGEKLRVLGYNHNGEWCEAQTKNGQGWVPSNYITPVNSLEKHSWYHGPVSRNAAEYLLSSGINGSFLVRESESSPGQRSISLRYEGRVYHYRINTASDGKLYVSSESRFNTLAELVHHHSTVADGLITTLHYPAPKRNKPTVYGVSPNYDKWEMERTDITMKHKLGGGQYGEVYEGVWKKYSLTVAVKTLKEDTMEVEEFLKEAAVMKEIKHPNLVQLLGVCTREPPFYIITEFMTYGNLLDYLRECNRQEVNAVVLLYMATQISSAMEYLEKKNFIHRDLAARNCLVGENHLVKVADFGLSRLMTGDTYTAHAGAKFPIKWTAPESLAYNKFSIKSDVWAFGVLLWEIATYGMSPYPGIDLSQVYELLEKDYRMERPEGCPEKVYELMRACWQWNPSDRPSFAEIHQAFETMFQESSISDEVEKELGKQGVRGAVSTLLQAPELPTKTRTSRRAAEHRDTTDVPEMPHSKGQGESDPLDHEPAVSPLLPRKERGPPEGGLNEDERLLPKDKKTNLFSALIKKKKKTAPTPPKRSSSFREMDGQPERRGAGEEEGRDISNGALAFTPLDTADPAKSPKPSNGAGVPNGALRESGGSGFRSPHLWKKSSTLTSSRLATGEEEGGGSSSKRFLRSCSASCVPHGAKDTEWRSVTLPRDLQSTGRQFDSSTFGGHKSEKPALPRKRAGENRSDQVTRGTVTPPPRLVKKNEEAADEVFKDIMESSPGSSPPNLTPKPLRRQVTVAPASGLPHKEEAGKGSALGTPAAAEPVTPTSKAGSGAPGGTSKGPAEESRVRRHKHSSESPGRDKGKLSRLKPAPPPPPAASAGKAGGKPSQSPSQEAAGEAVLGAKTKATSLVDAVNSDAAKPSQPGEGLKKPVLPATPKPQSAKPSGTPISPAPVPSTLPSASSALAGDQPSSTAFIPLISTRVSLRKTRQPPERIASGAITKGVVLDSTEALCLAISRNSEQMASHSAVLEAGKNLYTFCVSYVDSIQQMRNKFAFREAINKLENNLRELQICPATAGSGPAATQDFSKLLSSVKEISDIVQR
Description: National Center for Advancing Translational Sciences (NCATS),
National Institute of Health (NIH), Maryland
Discovery and optimization of novel protein-binding ligands underlies many of the methods and applications of biology, drug discovery, clinical diagnostics, and environmental toxicology. Assays for detecting the interaction of, for example, a molecule with a macromolecular target also referred to here as the target of interest (TOI) is dependent on a compatible output technology. Depending on the nature and knowledge surrounding the TOI, whether a receptor, enzyme, regulatory subunit or scaffold, or a sequence-defined nucleic acid folded into a complex tertiary structure, assay strategies can vary widely.
Here we exploit ligand-biased changes in the structural dynamics of the target protein to control reporter alpha complementation allowing a non-competitive, non-functional, non-separation measure of ligand-target interaction.
Secondly, we show the specificity and sensitivity of the SDR for the Abelson tyrosine kinase (ABL1) compared to the serine/threonine protein kinase A, using an enriched chemical library of 128 compounds selected, in part, for activity annotated with ABL1 kinase activity using the Pharos database (3).
(1) A. S. Dixon et al., NanoLuc Complementation Reporter Optimized for Accurate Measurement of Protein Interactions in Cells. ACS Chem Biol 11, 400-408 (2016).
Chemistry & Biology, 19, 1060 - 1072 (2012).
(3) K. J. Kelleher et al., Pharos 2023: an integrated resource for the understudied human proteome. Nucleic Acids Res 51, D1405-D1416 (2023).
PROTOCOL TABLE (as described by Inglese J, Shamu CE and Guy RK. 2007)
SEQUENCE No. (e.g., 1, 2, 3, etc.); […] (e.g., C. elegans, Compounds, Incubation, Read, etc.); VALUE and DESCRIPTION.
1. Reagent. Dispense 4 uL ABL1-N-HiBiT enzyme per well at a final enzyme concentration of 10 nM in buffer without ATP (SDR assay) into columns 2-48 of four replicate Greiner 1536-well white, solid bottom high base, medium plates per assay. Dispense respective buffer without enzyme at 4 uL/well in column 1 of assay plates using BioRaptr 2.
2. Compounds. Library compounds added at 23 nL/well by pin transfer. DMSO neutral control and imatinib positive control added at 25 nL/well, transfer by Mosquito dispenser.
3. Incubation. Incubate enzyme and compounds at room temperature for 30 min, protected from light.
4. Reagent. (SDR assay) Add 3 uL/well of Nano-Glo HiBiT reagent (Promega) to assay plates with or without ATP.
5. Incubation. (SDR assay) Incubate enzyme solution and HiBiT reagent at room temperature for 10 min, protect from light.
6. Detector. (SDR assay) Luminescence measured using CCD-based camera (ViewLux) with settings as follows: Exposure, 1 sec; Gain, High; Speed, Slow; Binning, 2X.
Inglese J, Shamu CE and Guy RK, Reporting data from high throughput screening of small molecule libraries, Nature Chemical Biology, 2007, 3(8): 438-441. doi.org/10.1038/nchembio0807-438.

Structure (SMILES)	activity change, gain of signal	Potency
O=C(NC1CCNCC1)c1[nH]ncc1NC(=O)c1c(Cl)cccc1Cl	11.1%	–
Nc1nc(NCCNc2ncc(-n3ccnc3)c(-c3ccc(Cl)cc3Cl)n2)ccc1[N+](=O)[O-]	-22.7%	–
O=C(c1cccc(Cl)c1F)N1CCN(Cc2cccc(Nc3nccs3)n2)CC1	–	3930 nM (active)
COc1ccc(CNC(=O)Nc2ncc([N+](=O)[O-])s2)cc1	-14.6%	–
COc1cc(N2CCC(N3CCN(C)CC3)CC2)ccc1Nc1ncc(Cl)c(Nc2ccccc2P(C)(C)=O)n1	–	605 nM (active)
Cc1cc(Nc2ncc3cc(-c4c(Cl)cccc4Cl)c(=O)n(C)c3n2)ccc1F	–	4.94 nM (active)
COc1cc(N2CCN(C)CC2)ccc1Nc1nc(N)c(C(=O)c2c(Cl)cccc2Cl)s1	1.1%	–
O=C(Nc1cc(C(F)(F)F)ccc1N1CCCCC1)c1ccncc1	-5.06%	–
CCCCCCCCCCCCc1ccc(S(=O)(=O)Nc2nncs2)cc1	9.18%	–
Cc1cccc(/C=N/Nc2cc(N3CCOCC3)nc(OCCc3ccccn3)n2)c1	5.57% [at 26.3 µM]	–
CCOc1ccn(-c2ccc(F)cc2)c(=O)c1C(=O)Nc1ccc(Oc2ccnc(N)c2Cl)c(F)c1	–	4160 nM (active)
Cc1ccc(NC(=O)N2CCN(c3nc(N)nc4sc(-c5cccnc5)nc34)CC2)cc1	21.7%	–
CO[C@H]1/C=C/O[C@@]2(C)Oc3c(C)c(O)c4c(O)c(c(/C=N\N5CCN(C6CCCC6)CC5)c(O)c4c3C2=O)NC(=O)/C(C)=C\C=C\[C@H](C)[C@H](O)[C@@H](C)[C@@H](O)[C@@H](C)[C@H](OC(C)=O)[C@@H]1C	-35.9%	–
O=S(=O)(/N=C/c1c(O)ccc2ccccc12)c1cccs1	1.83%	–
Cc1cc(F)ccc1-c1nc(NCCN=C(N)NC#N)nc2c1ccc(=O)n2-c1c(F)cccc1F	4.17%	–
Cc1[nH]c2ccccc2c1C1=C(NCCc2ccc(F)cc2)C(=O)N(C)C1=O	-9.98%	–
CC[C@@](C)(Nc1ccnc(-c2c[nH]c3ncccc23)n1)C(=O)NCC(F)(F)F	–	1440 nM (active)
COc1ccc(S(=O)(=O)N(C(C)=O)c2ccccc2/C=C/c2cc[n+]([O-])cc2)cc1	7.6%	–
Cc1ccc(C(=O)Nc2ccc(CN3CCN(C)CC3)c(C(F)(F)F)c2)cc1C#Cc1cnc2[nH]ncc2c1	–	4.14 nM (active)
O=C(O)C1(Cc2cccc(Nc3nccs3)n2)CCC(Oc2cccc(Cl)c2F)CC1 (stereo not given)	–	114 nM (active)

Structure (SMILES)	activity change, gain of signal	Potency
CCCCNc1ncc2c(-c3ccc(S(=O)(=O)N4CCOCC4)cc3)nn(C3CCC(O)CC3)c2n1 (stereo not given)	–	1520 nM (active)
Cc1cc(O)c2c(c1)C(=O)c1cc(O)cc(O)c1C2=O	2.25%	–
COc1cc(N2CCC(O)CC2)ccc1Nc1nc(Nc2ccccc2S(=O)(=O)C(C)C)c2[nH]cnc2n1	–	10800 nM (active)
C=CC(=O)N1CCC(Oc2cc3c(Nc4ccc(Cl)c(Cl)c4F)ncnc3cc2OC)CC1	–	10800 nM (active)
COc1cc2nccc(Oc3ccc(NC(=O)Nc4ccc(F)cc4F)c(F)c3)c2cc1OC	–	641 nM (active)
C=CC(=O)Nc1cccc(Oc2nc(Nc3ccc(N4CCN(C)CC4)cc3OC)ncc2Cl)c1	10.9%	–
O=c1cc(N2CCOCC2)nc2c3ccccc3ccn12	–	8550 nM (active)
N#Cc1cccc(-c2c[nH]c3ncnc(N4CCOCC4)c23)c1	–	10200 nM (active)
CC1(C)OCCn2c1nc1c(N3CCOCC3)nc(-c3cnc(N)nc3)nc12	–	6230 nM (active)
O=C(NCCO)c1cccc(-c2cc(Nc3ccc(OC(F)(F)F)cc3)ncn2)c1	16.7%	–
C[C@@H](NC(=O)c1ncnc(N)c1Cl)c1ncc(C(=O)Nc2cc(C(F)(F)F)c(Cl)cn2)s1	–	241 nM (active)
COc1ccccc1-c1c[nH]c2ncc(-c3cncc(C(=O)N(C)C)c3)cc12	–	3.04 nM (active)
COC(=O)Nc1ccc(-c2nc(N3CCOCC3)c3cnn(C4CCN(C(=O)OC)CC4)c3n2)cc1	1.9%	–
c1ccc2c(-c3cnn4cc(-c5ccc(N6CCNCC6)cc5)cnc34)ccnc2c1	–	148 nM (active)
O=C1C(c2c(O)[nH]c3ccccc23)=Nc2ccccc21	-1.14%	–
O=C(NOCC(O)CO)c1cc(Br)c(F)c(F)c1Nc1ccc(I)cc1F (stereo not given)	-2.82%	–
Cc1ccc(-n2nc(C(C)(C)C)cc2NC(=O)NCc2cc(F)ccc2Oc2ccc3c(cnn3CCO)c2)cc1	–	67.9 nM (active)
N#Cc1ccc2ncnc(NCCc3ccccc3)c2c1	5.52%	–
CN1CCN(CCOc2cc(OC3CCOCC3)c3c(Nc4c(Cl)ccc5c4OCO5)ncnc3c2)CC1	–	12.5 nM (active)
FC(F)(F)c1ccc(/C=C/c2nc(COc3ccc(CCCCn4ccnn4)cc3)co2)cc1	-2.47%	–
